# Laboratory results taken from ChEMBL document CHEMBL4513216, “Probing the Open Global Health Chemical Diversity Library for Multistage-Active Starting Points for Next-Generation Antimalarials” (ACS Infect Dis, 2020).
# In all, about 69,000 compounds went through this assay and about 8,600 (12%) showed an effect of 50% or more. The sample holds strong results, similar compounds and a random draw of the others, so the mix is not that of the screen.
# Tested on: Plasmodium berghei
# Assay: Screen against P. berghei liver stage (PbLuc), transformed with Luciferase, at 10uM
# Format: functional, HepG2
# Settings: tested at 10 uM
row,Compound,INHIBITION [%]
1,COc1ccc(-c2noc(CN3CCN(c4cnccn4)CC3)n2)cc1,47
2,CN(Cc1ccccc1F)C(C(N)=O)c1ccccc1 (stereo not given),50.8
3,COCC(=O)NC1CC2(CCN(CCF)CC2)Oc2ccccc21 (stereo not given),-5.94
4,Cc1nc(CN2CC[C@H]3[C@H]2CCN3c2nncs2)cs1,40.8
5,CC(C)NC(=O)[C@H]1C[C@H]2CN(C(=O)NC(C)C)C[C@@H]1O2,24
6,CN1CC(c2cc(O)nc(NCc3cccc(F)c3)n2)CC1=O (stereo not given),-34.6
7,N#CC1COCCN1C(=O)c1ccc2[nH]cnc2c1 (stereo not given),-13.9
8,Cc1cccc(C(=O)N2CC[C@@H]3CN(c4ncccn4)CCO[C@@H]3C2)c1,4.27
9,Cc1noc(C)c1C(=O)NCc1ccc(N2CCCCCC2)nc1,25.6
10,CNc1ccc(CC2CCCN(C(=O)c3cnco3)C2)nn1 (stereo not given),1.11
11,Cn1nccc1C1CCN(CC(=O)NCC2CC2)CC1,70.8
12,CN1Cc2c(C(=O)NC3CCCCC3)ncn2-c2ccccc2S1(=O)=O,43.4
13,CN1C(=O)CC(c2cnn(C)c2)C12CCN(C(=O)c1ccco1)CC2 (stereo not given),10.1
14,CC(C)(C)Cc1noc2ncc(C(=O)N3CCSCC3)cc12,37.7
15,COc1cc(S(=O)(=O)N2CCc3ccc(F)cc32)cc(C(=O)O)c1OC,42.9
16,Cc1nc(O)c2nnn(C[C@H]3CCCN3C(=O)c3ccccc3F)c2n1,28
17,COc1ncc(CN2CCOC(Cc3cccc4ccccc34)C2)cn1 (stereo not given),-31.8
18,COc1cc2c(cc1CNC(Cc1cccs1)c1nccs1)OCCO2 (stereo not given),36.9
19,c1cnnc(N2CCCC2CNCCc2cccs2)c1 (stereo not given),91
20,CCOC(=O)N1CCN(C(=O)c2snnc2-c2ccccc2)CC1,-7.27
21,Cc1cccc(COc2ccc(C(C)N)cc2)c1 (stereo not given),83
22,COc1cc2cc3c(nc2cc1OC)OCCN(CC1CC1)C3,-7.66
23,Cc1ccc(OCc2occc2C(=O)N2CC[C@H](CO)[C@@H](O)C2)cc1,26.6
24,CS(=O)(=O)N1CCCC(C(=O)Nc2cnn(COCC(F)(F)F)c2)C1 (stereo not given),4.08
25,CC(NCc1cnc(C2CCC2)s1)c1cccc(-n2cccn2)c1 (stereo not given),75.3

row,Compound,INHIBITION [%]
1,CC(C)c1noc(CN2CCN(C(=O)c3ccncc3F)CC2)n1,-29.1
2,C[C@@H]1CN(CCC(=O)NCc2ccccc2Cl)CC[C@@]1(O)C1CCC1,41.4
3,CC(C)NC(=O)N1CC[C@@H](N(C)C)[C@@H]1Cc1ccncc1,28.2
4,CN(C)CC(=O)N1CCC2(CC1)COCCN(c1ncccn1)C2,-13.2
5,Cc1nnn2c1COCC(CNC(=O)c1ccc[nH]1)C2 (stereo not given),26.5
6,c1cnc(-c2nn3c(CN4CCOCC4)nnc3s2)cn1,4.35
7,Cc1[nH]ncc1CCCNC(=O)Nc1ccc(F)cc1,78.2
8,CC(C)(C)C(=O)NCCC(=O)N1CCC(Nc2cccnn2)CC1,41.5
9,CCCc1nc(CN2CCN(C(C)c3nc(C4CC4)no3)CC2)no1 (stereo not given),-27.8
10,COc1cc(C2SCC(=O)Nc3ccsc32)cc(OC)c1O (stereo not given),43.7
11,COC1(CNC(=O)NCc2ccccc2)CCSC1 (stereo not given),18.7
12,CN1CC(C(=O)NCc2ccnc(-n3cccn3)c2)CC1=O (stereo not given),-0.7
13,Cc1oncc1C(=O)N1CC[C@H]2[C@H](C[C@@H](CN(C)C)N2CC2CC2)C1,33.5
14,COCCN1CCCn2cnc(CNC3CCCC3)c2C1,55.5
15,CCN1CCCC1CNC(=O)c1cc(COc2ccccc2F)[nH]n1 (stereo not given),-11.2
16,Cc1nc(Nc2ccc(Cl)cn2)sc1C(=O)NCCCN1CCCCC1,52.3
17,CCCn1nc(C)c2c(C(F)F)cc(=O)n(CC(=O)O)c21,-7.59
18,C[C@H]1CN2C[C@H](O)CC2CN1Cc1ccc2nccnc2c1 (stereo not given in full),17.4
19,Cc1nc(CN2CCn3cc(CNC(=O)C4CCC4)nc3C2)cs1,-3.1
20,C=C(C)COc1ccc(C(=O)N(C)C(C)c2ccon2)cc1 (stereo not given),-1.38
21,CC1CCN(C(=O)c2cn(-c3ccc(C(F)(F)F)cn3)nn2)CC1,2.55
22,CCc1oc2ccc(NS(=O)(=O)CC)cc2c1C(=O)OC,1.41
23,COCCCN1C(=O)CC[C@H]2CN(c3cc(C(N)=O)ccn3)CC[C@H]21,24.9
24,CCS(=O)(=O)NC[C@]12COC[C@H]1CN(CCc1ccccc1)C2,-58.7
25,Cc1ccccc1C1CCCN1C(=O)CN1CC2(CCNCC2)OC1=O (stereo not given),50.1
